Screening data (PubChem)
Most compounds without a hit are left out; they make up all but 2.4% or so of the library.
CRFR2-BP antag – antagonists of CRF-BP/CRF-R2 complex, primary screen, cell-based, HEK293, calcium dye fluorescence, uHTS. CRF-induced calcium fluorescence. inhibition, % at 11.8 µM. hit rate 0.59% among 350,000;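 active = inhibition of the ligand-induced calcium signal above about 50% at the single tested concentration, limit read from the data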
TMEM16A inh – TMEM16A chloride channel inhibitors, primary screen, cell-based, HTS | Anoctamin-1 (Mus musculus), Q8BHY3 | HEK293 TMEM16A/YFP iodide influx fluorescence, ionomycin | normalized B-score (activity score, 25-100; higher = stronger inhibition) at 10 µM | hit rate 1.2% among 310,000;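 active = ratio plate-corrected score three or more library SD toward inhibition, starting fluorescence score within five deviations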;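 also: score derived from kinetic fluorescence span divided by baseline fluorescence per well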
Target sequence (Q8BHY3 whole entry, looked up): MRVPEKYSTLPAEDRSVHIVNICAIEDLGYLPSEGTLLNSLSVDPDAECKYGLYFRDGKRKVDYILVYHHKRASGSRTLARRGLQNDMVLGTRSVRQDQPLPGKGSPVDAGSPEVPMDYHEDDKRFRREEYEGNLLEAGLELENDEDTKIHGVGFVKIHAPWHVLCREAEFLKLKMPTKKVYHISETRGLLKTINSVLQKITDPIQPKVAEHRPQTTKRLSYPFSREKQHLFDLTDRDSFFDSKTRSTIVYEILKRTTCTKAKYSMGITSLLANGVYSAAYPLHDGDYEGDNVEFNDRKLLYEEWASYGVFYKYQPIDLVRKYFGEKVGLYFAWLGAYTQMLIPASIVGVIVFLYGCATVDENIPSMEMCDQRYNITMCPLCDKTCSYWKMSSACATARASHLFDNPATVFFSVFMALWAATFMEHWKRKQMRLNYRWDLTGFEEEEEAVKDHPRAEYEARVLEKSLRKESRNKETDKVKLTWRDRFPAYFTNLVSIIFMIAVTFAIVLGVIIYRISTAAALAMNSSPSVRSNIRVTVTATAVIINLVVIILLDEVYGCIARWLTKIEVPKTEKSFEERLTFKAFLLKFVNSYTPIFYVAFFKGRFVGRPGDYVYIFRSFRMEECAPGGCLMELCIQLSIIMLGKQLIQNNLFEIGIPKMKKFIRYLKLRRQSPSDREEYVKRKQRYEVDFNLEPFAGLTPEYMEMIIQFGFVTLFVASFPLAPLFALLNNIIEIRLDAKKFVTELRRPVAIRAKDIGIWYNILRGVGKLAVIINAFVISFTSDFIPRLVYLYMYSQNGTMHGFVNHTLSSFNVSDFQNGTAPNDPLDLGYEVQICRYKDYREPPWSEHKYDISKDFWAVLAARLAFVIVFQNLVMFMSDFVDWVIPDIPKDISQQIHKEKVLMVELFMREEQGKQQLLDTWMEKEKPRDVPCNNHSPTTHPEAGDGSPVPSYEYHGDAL
cardiac RTF act – cardiac RTF calcium sensitivity activators, primary screen, biochemical, IANBD-TnC fluorescence, EC20 calcium. IANBD-labeled TnC RTF fluorescence at EC20 calcium; 0% EC20 calcium, 100% full calcium. Troponin I, cardiac muscle (Homo sapiens) + Troponin T, cardiac muscle (Homo sapiens) + …. AID 493008, 2010. activation, % at 7.2 µM. hit rate 0.24% among 340,000;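 active = activation above the mean over all tested compounds plus 3 SD, cut at about 30% in these data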;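 also: rise in fluorescence read as greater calcium sensitivity of cardiac thin filaments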
ANO1 activ – TMEM16A chloride channel activators or potentiators, primary screen, cell-based, HTS. Anoctamin-1 (Mus musculus), Q8BHY3. HEK293 TMEM16A/YFP-H148Q/I152L, iodide quench fluorescence; stronger effect = lower value. AID 623877, 2012. B-score at 10 µM. hit rate 0.3% among 340,000;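 active = fluorescence-ratio B-score plate-corrected deviation score at least 3 library SD below zero, with starting fluorescence score within 5 deviations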;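 also: channel opened by trigger with iodide after compound preincubation; score built on the fluorescence ratio of max minus min over baseline; more negative score means more quench and so TMEM16A activation or potentiation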
Cardiac RTF inh – cardiac RTF calcium sensitivity inhibitors, primary screen, biochemical, IANBD-TnC fluorescence, EC70 calcium; inhibition, % at 7.15 µM; hit rate 0.12% among 340,000; IANBD-labeled cardiac RTF, Ca2+ fluorescence; AID 493244, 2011; Troponin I, cardiac muscle (Homo sapiens) + Troponin T, cardiac muscle (Homo sapiens) + …;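 active = inhibition above the mean inhibition of all tested compounds plus 3 SD, cut at about 17% in these data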;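 also: assay run at fixed EC70 calcium of 1.6 mM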
CRFR2-BP ag – agonists of CRF-BP/CRF-R2 complex, primary screen, cell-based, HEK293, calcium dye fluorescence, uHTS. activation, % at 13.2 µM. hit rate 0.46% among 350,000. calcium dye fluorescence (FLIPR); percent of saturating CRF peptide response. AID 588473, 2011. CRF-binding protein / CRF receptor 2 complex (human);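 active = activation of at least 50%, plus an integration ratio under a set limit after plate pattern correction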;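 also: plate controls were neutral control wells without compound for no effect and CRF at EC100 for full effect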
RTF Ca inh conf – cardiac RTF calcium sensitivity inhibitors, confirmation, biochemical, fluorescence readout | shares compounds with Cardiac RTF inh | reconstituted cardiac thin filaments | inhibition, % at 7.15 µM | hit rate 8% among 360 | AID 504635, 2011; in the data active = inhibition above about 18%
An asterisk follows results filed as active.

Results for CN1C2CCC1CC(OC(=O)C(CO)c1ccccc1)C2 (configuration not stated) ?
CRFR2-BP antag: 1; TMEM16A inh: inactive; cardiac RTF act: inactive; ANO1 activ: inactive; Cardiac RTF inh: active; CRFR2-BP ag: -2; RTF Ca inh conf: inactive

What do the screens show for `CCOC(=O)c1c(N)sc2c(OC)c(Br)ccc12`?
CRFR2-BP antag: -14; TMEM16A inh: inactive; cardiac RTF act: -8; ANO1 activ: inactive; Cardiac RTF inh: 21*; CRFR2-BP ag: 0; RTF Ca inh conf: -6

What do the screens show for `O=C(Nc1ccccc1Cl)c1cccs1`?
CRFR2-BP antag: 9; TMEM16A inh: inactive; cardiac RTF act: -2; ANO1 activ: inactive; Cardiac RTF inh: -9; CRFR2-BP ag: -1

What do the screens show for `Cc1ccc(C(CC(=O)N2CCNCC2)c2ccccc2)c(O)c1C` (configuration not stated)?
CRFR2-BP antag: 6; TMEM16A inh: inactive; cardiac RTF act: 1; ANO1 activ: inactive; Cardiac RTF inh: -4; CRFR2-BP ag: -2

What do the screens show for `COc1ccc(Cl)cc1NC(=O)C(OC)c1ccccc1` (configuration not stated)?
CRFR2-BP antag: 7; TMEM16A inh: inactive; cardiac RTF act: 4; ANO1 activ: inactive; Cardiac RTF inh: -10; CRFR2-BP ag: -1

What do the screens show for `CN(NC(=O)COc1ccccc1)C1=NS(=O)(=O)c2ccccc21`?
CRFR2-BP antag: 22; TMEM16A inh: inactive; cardiac RTF act: 3; ANO1 activ: inactive; Cardiac RTF inh: 30*; CRFR2-BP ag: -1; RTF Ca inh conf: -3

What do the screens show for `O=C(O)c1[nH]c2ccccc2c1C(c1cc(Cl)cc([N+](=O)[O-])c1O)c1c(C(=O)O)[nH]c2ccccc12`?
CRFR2-BP antag: -10; TMEM16A inh: inactive; cardiac RTF act: -23; ANO1 activ: inactive; Cardiac RTF inh: 22*; CRFR2-BP ag: -2; RTF Ca inh conf: 7

How did O=C(Nc1nccs1)c1ccc(-c2ccc(F)cc2)o1 do in these assays?
CRFR2-BP antag: 1; TMEM16A inh: inactive; cardiac RTF act: -3; ANO1 activ: inactive; Cardiac RTF inh: 17*; CRFR2-BP ag: -1; RTF Ca inh conf: -5

What do the screens show for `CCOc1ccc(N(CC(=O)NC2CCCCC2)C(=O)CCC(=O)Nc2nccs2)cc1`?
CRFR2-BP antag: -5; TMEM16A inh: inactive; cardiac RTF act: -2; ANO1 activ: inactive; Cardiac RTF inh: -3; CRFR2-BP ag: -1

What do the screens show for `O=C(NC1CCCC1)c1ccc2nc(-c3ccco3)c(-c3ccco3)nc2c1`?
CRFR2-BP antag: 18; TMEM16A inh: inactive; cardiac RTF act: -20; ANO1 activ: inactive; Cardiac RTF inh: 18*; CRFR2-BP ag: -5; RTF Ca inh conf: -7

Results for CCC(=O)OC1(C)C(=O)C2=COC(c3ccc(OC)cc3)=CC2=C(Br)C1=O (configuration not stated) ?
CRFR2-BP antag: -3; TMEM16A inh: inactive; cardiac RTF act: -13; ANO1 activ: inactive; Cardiac RTF inh: 17*; CRFR2-BP ag: 8; RTF Ca inh conf: -2

Results for N#Cc1nc(COc2ccc(F)cc2)oc1N1CCCCC1 ?
CRFR2-BP antag: -6; TMEM16A inh: inactive; cardiac RTF act: -1; ANO1 activ: inactive; Cardiac RTF inh: 24*; CRFR2-BP ag: 0; RTF Ca inh conf: -2

Results for Nc1ccccc1C(=O)N1CCCC1 ?
CRFR2-BP antag: 13; TMEM16A inh: inactive; cardiac RTF act: -2; ANO1 activ: inactive; Cardiac RTF inh: -2; CRFR2-BP ag: 1

What do the screens show for `CCC(Oc1ccccc1)C(=O)Nc1nnc(S(=O)(=O)N2CCCCC2)s1` (configuration not stated)?
CRFR2-BP antag: -7; TMEM16A inh: inactive; cardiac RTF act: -2; ANO1 activ: inactive; Cardiac RTF inh: 18*; CRFR2-BP ag: 5; RTF Ca inh conf: -4

How did CCOC(=O)C1(CC2CC2)CCN(Cc2cn(C)c3ccccc23)CC1 do in these assays?
CRFR2-BP antag: -68; TMEM16A inh: inactive; cardiac RTF act: 0; ANO1 activ: inactive; Cardiac RTF inh: 17*; CRFR2-BP ag: 1; RTF Ca inh conf: -7

Results for C=CCn1c(=O)c2ccccc2n2c(SCC(=O)NC)nnc12 ?
CRFR2-BP antag: 3; TMEM16A inh: inactive; cardiac RTF act: 1; ANO1 activ: inactive; Cardiac RTF inh: -12; CRFR2-BP ag: -1

Results for CC(=O)N/C(=N/c1nc(C)cc(C)n1)Nc1cccc(C)c1C ?
CRFR2-BP antag: -2; TMEM16A inh: inactive; cardiac RTF act: -3; ANO1 activ: inactive; Cardiac RTF inh: 0; CRFR2-BP ag: -3

What do the screens show for `CC(Sc1nc(=O)cc(N)n1CCc1ccccc1)C(=O)NCc1ccccc1` (configuration not stated)?
CRFR2-BP antag: 0; TMEM16A inh: inactive; cardiac RTF act: -3; ANO1 activ: inactive; Cardiac RTF inh: 19*; CRFR2-BP ag: -1; RTF Ca inh conf: -1

Results for O=C(O)Cc1ccc(O)c(O)c1 ?
CRFR2-BP antag: -5; TMEM16A inh: inactive; cardiac RTF act: 0; ANO1 activ: inactive; Cardiac RTF inh: -1; CRFR2-BP ag: 2

Results for O=C(Nc1nc2ccccc2s1)C1CCN(S(=O)(=O)c2cc([N+](=O)[O-])ccc2Cl)CC1 ?
CRFR2-BP antag: -3; TMEM16A inh: inactive; cardiac RTF act: -4; ANO1 activ: inactive; Cardiac RTF inh: 4; CRFR2-BP ag: 0

What do the screens show for `Nc1c(S(=O)(=O)c2cccs2)c2nc3ccccc3nc2n1/N=C/c1cccc(O)c1`?
CRFR2-BP antag: 10; TMEM16A inh: inactive; cardiac RTF act: -6; ANO1 activ: inactive; Cardiac RTF inh: 20*; CRFR2-BP ag: 0; RTF Ca inh conf: 6
